Results as given in the supplement of paper PMC7411640.
Counter-ions that a name gives are not always drawn.

Tested on: MDA-MB-468
Experiment: phospho-S6 immunofluorescence (DAPI-normalised), per-plate z-score; higher = higher phospho-S6 signal (less pathway suppression)
Conditions: 24 h
Procedure: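 GPCR-targeted compound library (MedChemExpress HY-L006) tested on MDA-MB-468 PTEN-null TNBC cells in 384-well plates at 0.1, 1 or 10 uM, combined with vehicle, GDC0941 450 nM or lapatinib 1 uM, for 24 h. Phospho-S6 (S240/244) immunofluorescence normalised to DAPI and expressed as a per-plate z-score; values are the mean of biological triplicates.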

| SMILES | phospho-S6 immunofluorescence (z-score) (co-treatment: GDC0941 450 nM) | phospho-S6 immunofluorescence (z-score) (co-treatment: lapatinib 1 uM) | phospho-S6 immunofluorescence (z-score) (co-treatment: vehicle) |
| --- | --- | --- | --- |
| CC(C)C[C@H]1C(=O)N2CCC[C@H]2[C@]2(O)O[C@](NC(=O)[C@@H]3C=C4c5cccc6[nH]c(Br)c(c56)C[C@H]4N(C)C3)(C(C)C)C(=O)N12 [Bromocriptine (mesylate)] (compound 10 µM) | -3.83 | -3.57 | -1.61 |
| N#Cc1c(Oc2cccc(OS(=O)(=O)CCCC(F)(F)F)c2)cccc1C(F)(F)F (compound 10 µM) | -3.05 | -2.85 | -5.42 |
| CC[N+](C)(CC)CCOC(=O)C(O)(c1ccccc1)c1ccccc1 [Methylbenactyzium Bromide] (compound 10 µM) | -0.26 | -0.59 | -0.57 |
| C[C@H]1CNCCc2ccc(Cl)cc21 [Lorcaserin (Hydrochloride)] (compound 10 µM) | -1 | -0.25 | -0.95 |
| CN1CCC(C(=O)c2cccc(NC(=O)c3c(F)cc(F)cc3F)n2)CC1 [Lasmiditan (hydrochloride)] (compound 10 µM) | -2.08 | -3.95 | -0.09 |
| O=C1Nc2ccccc2C2(CCN(CCc3ccc(C(F)(F)F)cc3)CC2)O1 (compound 10 µM) | -3.3 | -4.41 | -4.38 |
| O=C(O[C@H]1C[N+]2(CCCOc3ccccc3)CCC1CC2)C(O)(c1cccs1)c1cccs1 [Aclidinium (Bromide)] (compound 10 µM) | 0.75 | 1.09 | -0.87 |
| C[N+]1(C)CCCC(OC(=O)C(O)(c2ccccc2)c2ccccc2)C1 (centres undefined) [Mepenzolate (Bromide)] (compound 10 µM) | -0.25 | -0.12 | -0.02 |
| CNCC(O)c1ccc(O)cc1 (centres undefined) [Synephrine (hydrochloride)] (compound 10 µM) | 1.02 | 0.35 | 0.24 |
| COc1ccc(C(=O)c2c(C)n(CCN3CCOCC3)c3cc(I)ccc23)cc1 (compound 10 µM) | -3.18 | -1.01 | -3.47 |
| CN1CCC2=C(C1)c1ccccc1Cc1ccccc12 [Setiptiline (maleate)] (compound 10 µM) | -0.68 | -1.28 | -1.11 |
| COc1cc2c3c(c1OC)-c1ccccc1C[C@H]3N(C)CC2 [Nuciferine] (compound 10 µM) | 0.21 | -0.74 | 0 |
| CN1[C@@H]2CC[C@H]1C[C@@H](OC(=O)[C@H](CO)c1ccccc1)C2 [L-Hyoscyamine] (compound 10 µM) | 0.17 | 0.67 | 0.91 |
| C[N@+]1(CC2CC2)CC[C@]23c4c5ccc(O)c4O[C@H]2C(=O)CC[C@@]3(O)[C@H]1C5 [Methylnaltrexone (Bromide)] (compound 10 µM) | 0.46 | 0.44 | -0.66 |
| NCC(O)c1ccc(O)cc1 (centres undefined) [Octopamine (hydrochloride)] (compound 10 µM) | 0.26 | 0.86 | 1.09 |
| CN1CCC2=C(C1)c1ccccc1Cc1ccccc12 [Setiptiline] (compound 10 µM) | -0.28 | -1.52 | -0.24 |
| CC(C)[C@@H](CN1CC[C@@](C)(c2cccc(O)c2)[C@@H](C)C1)NC(=O)[C@H]1Cc2ccc(O)cc2CN1 [JDTic (dihydrochloride)] (compound 10 µM) | 0.26 | -2.5 | 0.81 |
| CO[C@]12C[C@@H](COC(=O)c3cncc(Br)c3)CN(C)[C@@H]1Cc1cn(C)c3cccc2c13 [Nicergoline] (compound 10 µM) | 0.57 | -0.56 | -0.38 |
| O=Cc1cn(Cc2ccc(Cl)cc2)c2ccccc12 [Oncrasin-1] (compound 10 µM) | -3.49 | -7.38 | -9.12 |
| C=CCN1C[C@H](C(=O)N(CCCN(C)C)C(=O)NCC)C[C@@H]2c3cccc4[nH]cc(c34)C[C@H]21 [Cabergoline] (compound 10 µM) | 0.82 | -0.33 | -0.33 |
| O=c1[nH]c2ccccc2n1CCCN1CCC(n2c(=O)[nH]c3cc(Cl)ccc32)CC1 [Domperidone] (compound 10 µM) | 0.19 | 0.25 | 1.62 |
| CN1CCC(c2c[nH]c3ccc(O)cc23)CC1 (compound 10 µM) | 0.22 | 0.55 | 0.06 |
| O=C(C[S+]([O-])C(c1ccccc1)c1ccccc1)NO (centres undefined) [Adrafinil] (compound 10 µM) | -0.02 | 0.28 | -0.05 |
